Experimental findings from PubChem BioAssay are described below.

This assay deals with Epidermal growth factor receptor (Homo sapiens) (UniProt P00533). The assay is described as follows: compounds binding epidermal growth factor receptor – biochemical, small-molecule microarray, 635 nm fluorescence, primary screen (AID 1104).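 Also: score merges 667 nm emission intensity with spot signal to noise over triplicate slides.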 The settings on record: EGFR binding, higher = more signal.
Chain of Epidermal growth factor receptor (Homo sapiens) (P00533 whole entry, looked up): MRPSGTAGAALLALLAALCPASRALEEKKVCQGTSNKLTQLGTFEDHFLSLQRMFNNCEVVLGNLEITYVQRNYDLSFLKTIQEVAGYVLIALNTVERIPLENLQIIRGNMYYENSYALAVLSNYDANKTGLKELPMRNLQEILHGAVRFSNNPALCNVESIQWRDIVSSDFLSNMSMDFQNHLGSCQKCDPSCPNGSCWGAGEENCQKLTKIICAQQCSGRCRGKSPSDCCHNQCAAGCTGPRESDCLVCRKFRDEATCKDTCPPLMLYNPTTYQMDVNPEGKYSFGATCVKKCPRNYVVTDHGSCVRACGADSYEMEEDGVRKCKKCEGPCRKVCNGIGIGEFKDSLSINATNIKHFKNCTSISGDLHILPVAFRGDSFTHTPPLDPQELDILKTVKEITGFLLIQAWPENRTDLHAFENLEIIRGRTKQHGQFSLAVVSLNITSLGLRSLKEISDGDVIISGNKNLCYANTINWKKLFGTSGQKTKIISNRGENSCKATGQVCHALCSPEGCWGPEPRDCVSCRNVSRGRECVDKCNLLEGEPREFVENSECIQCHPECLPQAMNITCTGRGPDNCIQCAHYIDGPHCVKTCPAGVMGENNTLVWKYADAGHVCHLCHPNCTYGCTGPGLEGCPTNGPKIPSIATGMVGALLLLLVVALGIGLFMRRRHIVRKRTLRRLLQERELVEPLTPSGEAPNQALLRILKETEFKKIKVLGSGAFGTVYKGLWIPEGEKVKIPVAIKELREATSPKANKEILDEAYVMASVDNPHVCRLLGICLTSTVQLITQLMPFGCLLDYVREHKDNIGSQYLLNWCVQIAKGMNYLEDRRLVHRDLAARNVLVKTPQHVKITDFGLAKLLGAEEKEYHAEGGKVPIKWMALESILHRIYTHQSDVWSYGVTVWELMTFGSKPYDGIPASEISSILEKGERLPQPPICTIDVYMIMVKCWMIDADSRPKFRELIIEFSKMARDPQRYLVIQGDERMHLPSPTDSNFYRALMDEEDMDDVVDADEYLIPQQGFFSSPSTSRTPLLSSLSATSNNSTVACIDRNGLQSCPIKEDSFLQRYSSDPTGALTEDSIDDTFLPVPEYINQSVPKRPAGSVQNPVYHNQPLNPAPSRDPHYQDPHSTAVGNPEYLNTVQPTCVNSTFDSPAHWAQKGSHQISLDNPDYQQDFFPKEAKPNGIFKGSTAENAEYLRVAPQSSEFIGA
`COC(=O)[C@@]1(Cc2ccccc2)[C@H]2c3cc(C(=O)N4CCCC4)[nH]c3C[C@H]2CN1C(=O)c1ccccc1` had a composite z-score of -0.478. The compound `O=C(O)[C@H](Cc1ccccc1)n1cc(-c2ccccn2)nn1` returned a composite z-score of 0.211. On to `O=C1O[C@@H](c2ccccc2)[C@@H](c2ccccc2)N2[C@@H](c3ccccc3OCCO)[C@]3(C(=O)Nc4ccc(C#CCCO)cc43)[C@@H](C(=O)N3CCN(c4ncccn4)CC3)[C@H]12`, for which the composite z-score is -0.022. Next, `COc1ccc([Si](C)(C)[C@@H]2[C@@H](CCO)O[C@]3(C(=O)N(Cc4cccc(N5C(=O)c6ccccc6Oc6ccccc65)c4)c4ccccc43)[C@H]2C)cc1`: -0.717; `CN(C)CCCN1C(=O)[C@@]2(c3ccc([N+](=O)[O-])cc3)CC(=O)N(CC34CC5CC(CC(C5)C3)C4)[C@@H]2c2ccc(CO)cc21`: -0.708; `C[C@]12C(=O)N(CCCCCCO)[C@@H]3C(=O)N(c4ccc(Cl)cc4)CC=CC31O[C@@H]1/C=C\CCCOC(=O)C12` (some centres undefined): -0.506. Next, `CC1CC/C=C\[C@H]2OC34C=CCN(c5ccc6ccccc6c5)C(=O)[C@H]3N(C(CO)C(C)C)C(=O)[C@@H]4C2C(=O)O1` (some centres undefined): -0.56; `O=C1O[C@@H](c2ccccc2)[C@@H](c2ccccc2)N2[C@@H](c3ccc(O)cc3)[C@]3(C(=O)Nc4ccc(C#CC5=CCCCC5)cc43)[C@@H](C(=O)N3CCN(c4ncccn4)CC3)[C@H]12`: 0.383. The value for `C[C@H]1ON(c2ccc(C(=O)OC(C)(C)C)cc2)[C@@H](c2ccc(O)cc2)[C@@H]1C(=O)N1C(=O)OC[C@@H]1c1ccccc1` was 0.554.
